Measured values as given in PubChem BioAssay (NCATS).
Results filed as inconclusive are left out. The source made the active and inactive calls. Calls follow the shape of the dose curve; as a rule, active = well fitted curve in the direction sought with a large enough effect; inconclusive = small, poorly fitted or top-dose-only effect, or another doubt; inactive = no such curve, though single readings can be large; an effect the other way counts as inactive or inconclusive.

Legend:
[1] = Quantitative High-Throughput drug screen in 47 multiple myeloma cell lines against the NCATS MIPE library collection: KMS26_JCRB cell viability assay (AID 1918975); also: nearly all actives have a fitted effect of over 45% in size; also: potency is read from the fitted curve at half-maximal effect
In short: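 We plated 500 myeloma cells per well, pinned in MIPE 4.0 compounds, and incubated for 48 hours at 37C. ATP was then quantified with CellTiter-Glo, with DMSO and media-only wells defining 100% and 0%.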

[2] = Quantitative High-Throughput drug screen in 47 multiple myeloma cell lines against the NCATS MIPE library collection: OCIMY1_PLB cell viability assay (AID 1918979); also: nearly all actives have a fitted effect of over 35% in size; also: potency is read from the fitted curve at half-maximal effect; as to viability: series mostly up to about 46 µM
In short: (§1)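 Cells were exposed to library compounds for 48 hours, after which ATP was measured by CellTiter-Glo. Signal was taken as median relative luminescence units.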

[3] = Quantitative High-Throughput drug screen in 47 multiple myeloma cell lines against the NCATS MIPE library collection: LP1_DSMZ cell viability assay (AID 1918982); also: nearly all actives have a fitted effect of over 35% in size; also: potency is read from the fitted curve at half-maximal effect
In short: as §1

[4] = Quantitative High-Throughput drug screen in 47 multiple myeloma cell lines against the NCATS MIPE library collection: KMS34_JCRB cell viability assay (AID 1918985); also: nearly all actives have a fitted effect of over 40% in size; also: potency is read from the fitted curve at half-maximal effect
In short: as §1

[5] = Quantitative High-Throughput drug screen in 47 multiple myeloma cell lines against the NCATS MIPE library collection: OCIMY7_PLB cell viability assay (AID 1918987); also: potency is read from the fitted curve at half-maximal effect; nearly all actives have a fitted effect of over 65% in size
In short: as §1

[6] = Quantitative High-Throughput drug screen in 47 multiple myeloma cell lines against the NCATS MIPE library collection: OCIMY5_PLB cell viability assay (AID 1918988); also: nearly all actives have a fitted effect of over 65% in size; also: potency is read from the fitted curve at half-maximal effect
In short: as §1

[7] = Quantitative High-Throughput drug screen in 47 multiple myeloma cell lines against the NCATS MIPE library collection: OPM1_PLB cell viability assay (AID 1918989); also: nearly all actives have a fitted effect of over 40% in size; also: potency is read from the fitted curve at half-maximal effect
In short: as §1

[8] = Quantitative High-Throughput drug screen in 47 multiple myeloma cell lines against the NCATS MIPE library collection: U266_ATCC cell viability assay (AID 1919864); also: potency is read from the fitted curve at half-maximal effect; nearly all actives have a fitted effect of over 35% in size
In short: as §1

[9] = Quantitative High-Throughput drug screen in 47 multiple myeloma cell lines against the NCATS MIPE library collection: XG1_PLB cell viability assay (AID 1919866); also: nearly all actives have a fitted effect of over 35% in size; also: potency is read from the fitted curve at half-maximal effect
In short: as §1

[10] = Quantitative High-Throughput drug screen in 47 multiple myeloma cell lines against the NCATS MIPE library collection: KMS28PE_JCRB cell viability assay (AID 1918983); also: nearly all actives have a fitted effect of over 35% in size
In short: as §1

[11] = Quantitative High-Throughput drug screen in 47 multiple myeloma cell lines against the NCATS MIPE library collection: L363_DSMZ cell viability assay (AID 1918984); also: nearly all actives have a fitted effect of over 40% in size
In short: as §1

[12] = Quantitative High-Throughput drug screen in 47 multiple myeloma cell lines against the NCATS MIPE library collection: XG6_PLB cell viability assay (AID 1919865); also: nearly all actives have a fitted effect of over 40% in size
In short: as §1

[13] = Quantitative High-Throughput drug screen in 47 multiple myeloma cell lines against the NCATS MIPE library collection: MOLP8_DSMZ cell viability assay (AID 1918977); also: nearly all actives have a fitted effect of over 45% in size
In short: as §1

[14] = Quantitative High-Throughput drug screen in 47 multiple myeloma cell lines against the NCATS MIPE library collection: NCIH929_DSMZ cell viability assay (AID 1918978); also: nearly all actives have a fitted effect of over 35% in size
In short: as §1

[15] = Quantitative High-Throughput drug screen in 47 multiple myeloma cell lines against the NCATS MIPE library collection: SKMM1_PLB cell viability assay (AID 1919863); conditions: SKMM1 myeloma viability, CellTiter-Glo ATP, 48 h; viability: active compounds read low
In short: as §1

C=CC(=O)Nc1cccc(Oc2nc(Nc3ccc(N4CCN(C)CC4)cc3OC)ncc2Cl)c1
active: Potency [1] 26.4 µM | Potency [2] 20.9 µM | Potency [3] 20.9 µM | Potency [4] 16.6 µM | Potency [5] 0.001 µM | Potency [6] 0.0026 µM | Potency [7] 0.662 µM | Potency [8] 23.5 µM | Potency [9] 0.0047 µM

O=C(O)CO.[NH2-].[NH2-].[Pt+2]
inactive: Potency [1] | Potency [2] | Potency [3] | Potency [10] | Potency [11] | Potency [4] | Potency [7] | Potency [12] | Potency [9]

CCCCCCCCCC(=O)N[C@@H](Cc1c[nH]c2ccccc12)C(=O)N[C@H](CC(N)=O)C(=O)N[C@@H](CC(=O)O)C(=O)N[C@@H]1C(=O)NCC(=O)N[C@@H](CCCN)C(=O)N[C@@H](CC(=O)O)C(=O)N[C@H](C)C(=O)N[C@@H](CC(=O)O)C(=O)NCC(=O)N[C@H](CO)C(=O)N[C@@H]([C@@H](C)CC(=O)O)C(=O)N[C@@H](CC(=O)c2ccccc2N)C(=O)O[C@@H]1C
inactive: Potency [13] | Potency [14] | Potency [2] | Potency [10] | Potency [11] | Potency [6] | viability [15] 145% | Potency [12] | Potency [9]
